Measurements from PubChem BioAssay (Tox21).
Values joined by “and” are separate entries in the source; they are usually repeats but may differ in a detail not shown here. Identical values can stand only once. Results filed as inconclusive are left out. Entries that show only a call come without a potency. Some structures have more than one record in an assay (separate samples or runs), and their calls can disagree. Active and inactive are the calls of the source. Unless noted, calls follow the shape of the dose curve; as a rule, active = well fitted curve in the direction sought with a large enough effect in the repeat runs; inconclusive = weak or mixed curves; inactive = no such curve, though single readings can be large; an effect the other way counts as inactive or inconclusive.

Tests used:
[1] = qHTS assay to identify small molecule antagonists of the estrogen related receptor (ERR) signaling pathway from Tox21 library - cell viability counter screen (AID 1224834); also: nearly all actives have a fitted effect of over 30% in size; also: potency is read from the fitted curve at half-maximal effect
In short: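 Fluorescence from CellTiter-Fluor gives the viability read-out, taken 30 min after reagent addition. Before that, ERR cells seeded 6 h earlier were incubated with compounds for 17.5 h at 37 C.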

[2] = qHTS assay to identify small molecule agonists of the constitutive androstane receptor (CAR) signaling pathway - cell viability counter screen (AID 1224836); also: nearly all actives have a fitted effect of over 45% in size; also: potency is read from the fitted curve at half-maximal effect
In short: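 Viability read-out: CellTiter-Fluor fluorescence after 23 h compound exposure at 37 C/5% CO2 in double-stable HepG2-CYP2B6-hCAR cells, with PK11195 present at 0.75 uM final; compounds tested in 15-point titration.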

[3] = molecular target: Nuclear receptor subfamily 1 group I member 3 (Homo sapiens) (UniProt Q14994); experiment: qHTS assay to identify small molecule antagonists of the constitutive androstane receptor (CAR) signaling pathway (AID 1224838);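 also: HepG2 cells stably expressing hCAR with CYP2B6 luciferase reporter stimulated by CITCO; nearly all actives have a fitted effect of over 40% in size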; also: potency is read from the fitted curve at half-maximal effect
In short: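 HepG2-CYP2B6-hCAR cells; 4 h pre-incubation; cpd (15 conc) + CITCO 50 nM final; 24 h, 37 C/5% CO2; ONE-Glo, luminescence.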

[4] = molecular target: Nuclear receptor subfamily 1 group I member 3 (Homo sapiens) (UniProt Q14994); experiment: qHTS assay to identify small molecule agonists of the constitutive androstane receptor (CAR) signaling pathway (AID 1224839); also: nearly all actives have a fitted effect of over 15% in size; also: potency is read from the fitted curve at half-maximal effect
In short: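 Luminescence read-out (ONE-Glo, 30 min, room temperature) from double-stable HepG2-CYP2B6-hCAR cells exposed 24 h to 15-point compound series in presence of 0.75 uM PK11195 final.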

[5] = qHTS assay to identify small molecule antagonists of the estrogen related receptor signaling pathway with the pleiotropic PPARgamma coactivator (PGC) from Tox21 10K library - cell viability counter screen (AID 1224840; active = well fitted cell-killing curve with a large enough effect in the repeat runs, not every such curve was filed as active; also: nearly all actives have a fitted effect of over 40% in size; also: potency is read from the fitted curve at half-maximal effect)
In short: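 PGC/ERR cells, 2,000/well; 6 h pre-incubation 37 C/5% CO2; cpd in DMSO via pin tool; 17.5 h 37 C; CellTiter-Fluor, 30 min; fluorescence.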

[6] = qHTS assay to identify small molecule agonists of the estrogen related receptor signaling pathway with the pleiotropic PPARgamma coactivator (PGC) from Tox21 10K library (AID 1224842); also: nearly all actives have a fitted effect of over 15% in size
In short: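 Luminescence from One-Glo (30 min, room temperature) measured after PGC/ERR cells had 18 h at 37 C with pinned compound (23 nL in DMSO). Cells had been seeded at 2,000 per well and pre-incubated 6 h.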

[7] = molecular target: Thyrotropin receptor (Homo sapiens) (UniProt P16473); experiment: qHTS assay to identify small molecule agonists of the thyroid stimulating hormone receptor (TSHR) signaling pathway (AID 1224843; calls by dose curve; also: nearly all actives have a fitted effect of over 45% in size; also: potency is read from the fitted curve at half-maximal effect)
In short: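 Screening of the Tox21 10K collection used HEK293 cells engineered with TSHR at 800 cells per well. After a 30-min room-temperature compound exposure, HTRF cAMP reagents were added and fluorescence recorded 1 h later.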

[8] = qHTS assay to identify small molecule antagonists of the constitutive androstane receptor (CAR) signaling pathway - cell viability counter screen (AID 1224837); also: nearly all actives have a fitted effect of over 45% in size; also: potency is read from the fitted curve at half-maximal effect
In short: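 HepG2-CYP2B6-hCAR cells, 2500/well, 4 hr pre-incubation; compound titration, 15 conc.; CITCO 50 nM final; 23 hr, 37 C/5% CO2; CellTiter-Fluor, fluorescence intensity.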

[9] = qHTS assay to identify small molecule antagonists of the estrogen related receptor signaling pathway with the pleiotropic PPARgamma coactivator (PGC) from Tox21 10K library (AID 1224841; call rule not given here; also: actives are mostly falling curves and most rising ones were filed inactive; nearly all actives have a fitted effect of over 50% in size; also: potency is read from the fitted curve at half-maximal effect)
In short: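 PGC/ERR cell line, 2,000 cells/well; 6 h pre-incubation 37 C/5% CO2; compounds (DMSO) pinned in; 18 h, 37 C; One-Glo, 30 min RT; luminescence.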

[10] = molecular target: Luciferin 4-monooxygenase (Photinus pyralis) (UniProt P08659); experiment: qHTS assay to identify small molecule inhibitors of firefly luciferase (AID 1224835); also: nearly all actives have a fitted effect of over 25% in size; also: potency is read from the fitted curve at half-maximal effect
In short: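 Inhibition of purified Photinus luciferase is measured by luminescence. Substrate levels (D-luciferin, ATP) sit at their KM values. Each compound is tested in a concentration series.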

Chain of Nuclear receptor subfamily 1 group I member 3 (Homo sapiens) (Q14994 whole entry, looked up): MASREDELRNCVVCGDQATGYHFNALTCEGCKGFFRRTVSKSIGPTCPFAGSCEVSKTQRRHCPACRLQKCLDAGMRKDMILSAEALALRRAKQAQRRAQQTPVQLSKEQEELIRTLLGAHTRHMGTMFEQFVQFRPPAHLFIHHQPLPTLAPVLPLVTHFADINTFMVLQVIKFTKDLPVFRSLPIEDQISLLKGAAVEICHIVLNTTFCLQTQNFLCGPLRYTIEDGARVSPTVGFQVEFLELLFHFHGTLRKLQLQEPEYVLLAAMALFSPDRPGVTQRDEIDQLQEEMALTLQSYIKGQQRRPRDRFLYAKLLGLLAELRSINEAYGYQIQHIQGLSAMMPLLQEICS
Chain of Luciferin 4-monooxygenase (Photinus pyralis) (P08659 whole entry, looked up): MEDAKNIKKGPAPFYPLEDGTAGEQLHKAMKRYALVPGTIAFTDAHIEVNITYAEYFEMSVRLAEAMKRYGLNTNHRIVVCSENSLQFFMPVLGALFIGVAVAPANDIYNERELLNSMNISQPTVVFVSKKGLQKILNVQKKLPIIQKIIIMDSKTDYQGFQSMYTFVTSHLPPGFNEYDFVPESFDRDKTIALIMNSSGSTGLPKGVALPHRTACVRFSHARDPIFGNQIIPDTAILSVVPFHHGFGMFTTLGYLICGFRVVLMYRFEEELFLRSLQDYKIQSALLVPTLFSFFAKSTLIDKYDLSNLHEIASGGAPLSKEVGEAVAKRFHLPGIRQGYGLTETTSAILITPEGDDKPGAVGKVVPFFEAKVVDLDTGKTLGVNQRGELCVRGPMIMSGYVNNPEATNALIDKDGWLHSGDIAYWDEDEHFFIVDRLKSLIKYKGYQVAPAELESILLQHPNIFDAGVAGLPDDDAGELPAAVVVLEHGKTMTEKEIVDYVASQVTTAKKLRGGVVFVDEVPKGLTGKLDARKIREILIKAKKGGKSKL
Chain of Thyrotropin receptor (Homo sapiens) (P16473 whole entry, looked up): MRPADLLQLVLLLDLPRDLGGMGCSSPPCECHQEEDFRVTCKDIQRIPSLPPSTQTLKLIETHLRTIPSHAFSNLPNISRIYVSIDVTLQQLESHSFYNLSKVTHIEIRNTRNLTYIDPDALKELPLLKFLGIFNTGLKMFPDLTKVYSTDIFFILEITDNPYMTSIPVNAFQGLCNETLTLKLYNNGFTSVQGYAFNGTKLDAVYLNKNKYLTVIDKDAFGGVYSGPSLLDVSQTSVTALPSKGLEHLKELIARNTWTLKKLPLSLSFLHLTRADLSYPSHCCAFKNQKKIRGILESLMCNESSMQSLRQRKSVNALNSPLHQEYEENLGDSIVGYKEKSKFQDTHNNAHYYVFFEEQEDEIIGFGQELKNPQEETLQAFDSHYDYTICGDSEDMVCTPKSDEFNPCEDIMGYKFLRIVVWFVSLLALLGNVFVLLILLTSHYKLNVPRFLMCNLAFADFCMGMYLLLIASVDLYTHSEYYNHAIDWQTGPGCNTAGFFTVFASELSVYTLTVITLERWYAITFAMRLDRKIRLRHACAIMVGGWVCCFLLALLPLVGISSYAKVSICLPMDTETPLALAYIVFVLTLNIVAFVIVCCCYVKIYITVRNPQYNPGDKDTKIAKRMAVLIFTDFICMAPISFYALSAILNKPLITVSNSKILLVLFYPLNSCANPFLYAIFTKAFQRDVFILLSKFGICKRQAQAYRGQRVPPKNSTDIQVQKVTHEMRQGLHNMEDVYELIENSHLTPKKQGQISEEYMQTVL

SMILES	Potency [1]	Potency [2]	Potency [3]	Potency [4]	Potency [5]	Potency [6]	Potency [7]	Potency [8]	Potency [9]	Potency [10]
O=C1CCCCCN1SSN1CCCCCC1=O	inactive	inactive	27.3 µM (active)	inactive	inactive	inactive				
CC(C)(C)c1ccc(C(=O)CCCN2CCC(OC(c3ccccc3)c3ccccc3)CC2)cc1	23.7 µM (active)	29.8 µM (active)		inactive	29.8 µM (active)		11.9 µM (active)			
C[C@]12CCC(=O)C=C1CC[C@@H]1[C@@H]2[C@@H](O)C[C@@]2(C)[C@H]1CC[C@]2(O)C(=O)COC(=O)CCC(=O)O	inactive	inactive			inactive		inactive	inactive		
CC(C)(C)CC(C)(C)c1ccc(OCCOCC[N+](C)(C)Cc2ccccc2)cc1	48.5 µM (active) and 13.3 µM (active)	inactive			48.5 µM (active)	inactive	13.7 µM (active) and 11.9 µM (active)		27.3 µM (active) and 6.68 µM (active)	
N=C1N=C(N)c2ccccc21	43.3 µM (active)	48.6 µM (active)	17.2 µM (active)	inactive				54.5 µM (active)		
CCCC/C=C/CCCCO	inactive	inactive			inactive		inactive	inactive		
CNc1ccc(O)cc1	43.2 µM (active)				48.5 µM (active)	inactive				39.8 µM (active)
CN(C)c1ccc(SC#N)cc1	inactive	inactive	27.3 µM (active)	inactive	inactive					
Oc1ccc2c(c1)-c1ccccc1C2	inactive	inactive	inactive	54.5 µM (active)	inactive	inactive	inactive		inactive	
CCCCCCCC[P+](CCCCCCCC)(CCCCCCCC)CCCCCCCC	9.63 µM (active)	1.92 µM (active)	10.8 µM (active)	inactive	10.8 µM (active)	inactive	inactive			
Oc1ccc(C2(c3ccc(O)cc3)CC3CC2C2CCCC32)cc1 (configuration not stated)	58.7 µM (active)				58.7 µM (active)	inactive				inactive
COC(=O)C1=C(C)NC(C)=C(C(=O)OCCc2ccc(N3CCN(C(c4ccccc4)c4ccccc4)CC3)cc2)C1c1cccc([N+](=O)[O-])c1 (configuration not stated)	inactive	inactive			inactive					
N=C1N=C(N)c2cc3ccccc3cc21	27.3 µM (active)				27.3 µM (active)		6.86 µM (active)		inactive	inactive
On1ccccc1=S	1.71 µM (active)	1.21 µM (active)			0.605 µM (active)	inactive		0.762 µM (active)	3.4 µM (active)	
CCCCCCCCCCCCCCCCCC[N+](C)(C)Cc1ccccc1	49 µM (active)	55 µM (active)	49 µM (active)	inactive	55 µM (active)	inactive	55 µM (active)	55 µM (active)	30.9 µM (active)	
COC(=O)C1=C(C)NC(C)=C(C(=O)OCC(C)C)C1c1ccccc1[N+](=O)[O-] (configuration not stated)	21.7 µM (active) and 29.8 µM (active)	inactive	inactive		27.3 µM (active) and inactive	inactive	inactive		13.7 µM (active) and 21.1 µM (active)	
CCCCCCCC[N+](CCCCCCCC)(CCCCCCCC)CCCCCCCC	24.3 µM (active)	9.67 µM (active)		inactive	21.6 µM (active)	inactive				
O=[N+]([O-])c1cc([N+](=O)[O-])c2ccc(S(=O)(=O)O)cc2c1O	12.1 µM (active)	27.1 µM (active)			24.2 µM (active)			24.2 µM (active)		
OCCN1CCN(CC/C=C2/c3ccccc3Sc3ccc(C(F)(F)F)cc32)CC1	29.8 µM (active)				29.8 µM (active)	inactive	inactive		29.8 µM (active)	inactive
CCCCCOC(=O)CCCC	inactive	inactive			inactive		inactive	inactive		
Oc1ccc2cc(SSc3ccc4cc(O)ccc4c3)ccc2c1	61.1 µM (active)	inactive				inactive		inactive		
CN(C)[C@@H]1C(=O)C(C(N)=O)=C(O)[C@@]2(O)C(=O)C3=C(O)c4c(O)ccc(Cl)c4[C@@H](O)[C@H]3C[C@@H]12	inactive	inactive			inactive	inactive	inactive	inactive		
CCCCCCCCCCC=O	inactive	inactive			inactive	inactive	inactive		inactive	
CCN(CC)CCNC(=O)c1c(C)[nH]c(/C=C2\C(=O)Nc3ccc(F)cc32)c1C	10.6 µM (active)	10.6 µM (active)		inactive	29.8 µM (active)			10.6 µM (active)		
O=c1c(-c2ccccc2)c1-c1ccccc1	8.41 µM (active)	inactive				inactive		inactive	9.44 µM (active)	
C[n+]1ccn(Cc2ccccc2)c1	inactive				inactive	inactive	inactive		inactive	inactive
